Rows were chosen to be rich in hits. Some 3.4% of all compounds tested hit in one or more screens of this group.
GPR151 ag = human GPR151 activation; PathHunter beta-arrestin GPR151 cells, luminescence; Q8TDV0; activation, % at 11.2 µM; 650,000 tested, 1% active; AID 1508602; in the data active = activation above about 4.9%
Target sequence (Q8TDV0 whole entry, looked up): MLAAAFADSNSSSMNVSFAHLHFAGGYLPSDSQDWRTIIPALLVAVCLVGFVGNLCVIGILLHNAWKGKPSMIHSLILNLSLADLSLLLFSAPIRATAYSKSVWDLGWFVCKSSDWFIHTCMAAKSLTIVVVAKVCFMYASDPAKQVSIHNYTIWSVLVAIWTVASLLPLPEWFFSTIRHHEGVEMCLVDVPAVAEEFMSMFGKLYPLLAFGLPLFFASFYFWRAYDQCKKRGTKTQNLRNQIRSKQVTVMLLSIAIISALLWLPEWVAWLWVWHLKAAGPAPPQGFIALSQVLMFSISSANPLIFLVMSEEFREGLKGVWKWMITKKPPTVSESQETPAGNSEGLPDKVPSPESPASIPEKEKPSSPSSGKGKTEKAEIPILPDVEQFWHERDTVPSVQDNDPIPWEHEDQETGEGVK
FBW7 act = human FBW7 E3 ligase activation, primary screen. AlphaScreen FBW7–phospho-cyclin E peptide binding, activator screen. normalized activity (activation), % at 26.1 µM. 650,000 tested, 0.13% active. AID 1259310; in the data active = normalized activity above about 1.9%;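 also: purified mutant Fbw7 with reduced substrate affinity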
MITF primary = inhibitors of human MITF | O75030 | 650,000 tested, 0.91% active | inhibition, % at 2.6 µM | AlphaScreen MITF homodimerization, bead proximity signal; in the data active = inhibition above about 50%
TEAD-YAP block = TEAD-YAP interaction inhibition; HEK-TIYL cells, TEAD-Gal4/YAP UAS-luciferase luminescence; inhibition, % at 9.12 µM; 640,000 tested, 1.4% active; in the data active = inhibition above about 32%
A number is an active result; 0 = inactive.

SMILES | GPR151 ag | FBW7 act | MITF primary | TEAD-YAP block
CC(=O)c1c(C)[nH]c(C(=O)COC(=O)/C=C/c2c(C)nn(-c3ccccc3)c2C)c1C | 0 | 0 | 0 | 0
Oc1cccc(-c2cnn3c(NCc4cccs4)ccnc23)c1 | 0 | 0 | 0 | 99
C/C(=N\Nc1nc2ccccc2s1)C1=C(O)c2ccccc2C1=O | 0 | 0 | 0 | 0
COc1ccccc1CNc1ccc(C(=O)Nc2ccc(C)cc2C)cc1[N+](=O)[O-] | 0 | 0 | 0 | 57
CCOC(=O)c1c(C)[nH]c(C(=O)N/N=C\c2ccccc2O)c1C | 0 | 0 | 0 | 35
COc1ccc(N=Cc2cc([N+](=O)[O-])ccc2O)c2ccccc12 | 0 | 0 | 0 | 0
O=S(=O)(c1cccc2cnccc12)N1CCCN(S(=O)(=O)c2cccc3cnccc23)CC1 | 0 | 0 | 0 | 0
CCC1=NN2C(=N)/C(=C/c3cn(CCOc4ccc(C(C)CC)cc4)c4ccccc34)C(=O)N=C2S1 (configuration not stated) | 0 | 0 | 0 | 0
CCN(CC)CC(=O)Nc1cccc(OC)c1 | 0 | 0 | 0 | 0
Nc1nc(SCCCC(=O)NCCO)nc2sc3c(c12)CCCC3 | 0 | 2.3 | 0 | 0
CCc1ccccc1NC(=O)c1ccc(NCc2ccccc2OC)c([N+](=O)[O-])c1 | 0 | 0 | 0 | 43
Cc1ncc(CO)c(/C=N/Nc2nc3ccccc3[nH]2)c1O | 0 | 0 | 86 | 0
CCCCOC(=O)CSC1=C(C#N)C(c2ccc(Cl)cc2)CC(=O)N1 (configuration not stated) | 0 | 0 | 0 | 0
COc1cc2[nH]c(=S)n(NC(=O)c3ccccc3)c(=O)c2cc1OC | 0 | 0 | 0 | 0
CCOCCSc1nnc(-c2cccnc2)n1-c1ccccc1F | 0 | 0 | 0 | 0
C=C(C)CN1C(=O)NC(CC)(C2CCN(Cc3ccccc3C)CC2)C1=O (configuration not stated) | 0 | 0 | 0 | 0
CCN1C(=O)NC(c2ccc([N+](=O)[O-])cc2)C(C(=O)OCCOc2ccccc2)=C1C (configuration not stated) | 0 | 0 | 0 | 0
COc1ccc(CN2CCN(Cc3ccc(CO)o3)CC2CCO)c(C)c1C (configuration not stated) | 0 | 0 | 0 | 0
CCOC(=O)C1=C(C)NC2=C(C(=O)C(C(=O)OC)C(C)C2)C1c1ccc(OC)cc1 (configuration not stated) | 0 | 2.3 | 0 | 0
O=C(Nc1ccc(F)cc1)c1ccc(Cl)c([N+](=O)[O-])c1 | 0 | 0 | 0 | 48
COc1ccc(-c2cn3ccccc3n2)cc1Br | 0 | 0 | 0 | 0
COc1cc(C(=O)NC(=S)Nc2cccc(C(C)=O)c2)cc(OC)c1OC | 0 | 0 | 0 | 0
COc1ccccc1N1CCN(C(=O)c2cc(Br)cc(Br)c2)CC1 | 0 | 0 | 0 | 58.4
CCCOC(=O)CSC1=C(C#N)C(c2ccccc2)CC(=O)N1 (configuration not stated) | 0 | 0 | 0 | 57
Cc1cc(C)c2c3c1C1C=CCC1CN3C(C(=O)O)C1CC=CC21 (configuration not stated) | 0 | 2.5 | 0 | 0
SMILES | GPR151 ag | FBW7 act | MITF primary | TEAD-YAP block
COc1ccc(-c2cncc(-c3cc(N4CCN(c5ccccn5)CC4)nc(C)n3)c2)cc1 | 0 | 0 | 0 | 0
CCOc1ccc(/C=C/C(=O)Nc2ncc(Cc3ccc(C)cc3)s2)cc1 | 0 | 0 | 0 | 0
CC(=O)N[C@@H]1c2ccccc2C2(CCN(C(=O)C3=CCCC3)CC2)[C@H]1OCc1ccccn1 | 0 | 0 | 0 | 0
COc1ccc(-c2ccc(C)c(NC(=O)c3c(OC)cccc3OC)c2)nn1 | 0 | 0 | 0 | 0
O=C(NCc1ccco1)C1CN(C(=O)c2ccc(F)c(F)c2)C1 | 0 | 0 | 0 | 0
COc1cc(C(=O)N/N=C(\C)c2ccccc2)cc(OC)c1OC | 0 | 0 | 0 | 61
O=S(=O)(Nc1ccc(OCc2ccccc2)cc1)c1ccc(Br)cc1 | 0 | 0 | 0 | 0
CCN1CCN(C(=O)c2cc(C(C)C)n(-c3nc4ccccc4s3)n2)CC1 | 0 | 0 | 0 | 81
COc1ccccc1N1CC(O)(c2ccc(F)cc2)[N+]2=C1CCCC2 (configuration not stated) | 0 | 0 | 0 | 0
Cn1ccc(C(=O)NCC2Cc3cc(-c4cnccn4)cc(Cl)c3O2)n1 (configuration not stated) | 0 | 0 | 0 | 0
O=C(N/N=C/c1cc(Cl)ccc1O)C(=O)Nc1ccccc1OC(F)(F)C(F)F | 0 | 0 | 0 | 79
C=C1C(=O)OC23C1CCC(C)C2CCC1(C)OC13 (configuration not stated) | 0 | 0 | 0 | 61
CCCOCCOC(=O)c1[nH]c2c(c1C)C(=O)CC(c1cccs1)C2 (configuration not stated) | 0 | 0 | 0 | 56
O=C(O)CCNc1cc(N2CCCCC2)c2noc3c2c1C(=O)c1ccccc1-3 | 0 | 0 | 88.6 | 0
CC(C)c1ccc(CNC(=O)C(=O)NCc2cccnc2)cc1 | 0 | 0 | 0 | 47.1
COc1ccccc1CNc1ccc(C(=O)Nc2ccc(C)c(F)c2)cc1[N+](=O)[O-] | 0 | 0 | 0 | 0
CCN=C1NN=C(c2ccc(C)cc2)CS1 | 0 | 0 | 0 | 73.4
COCCNc1ccc2ncc(-c3ccc(O)c(OC)c3)n2n1 | 0 | 0 | 0 | 54.6
S=c1[nH]nc(-c2ccccc2)n1/N=C/C=C/c1ccco1 | 0 | 0 | 0 | 0
COc1ccc2c(c1)CC(C(=O)Nc1ccc(-c3cn[nH]c3)cc1C(=O)NCC#N)CO2 (configuration not stated) | 0 | 20 | 0 | 0
COc1ccc(CN2CCN(C(=O)c3ccco3)CC2)cc1 | 0 | 0 | 0 | 0
O=[N+]([O-])c1ccc(Sc2nnc(Cc3ccccc3)o2)nc1 | 0 | 0 | 0 | 57
O=C(OCc1nc2ccccc2s1)c1ccc(O)cc1 | 0 | 0 | 0 | 0
Cc1ccc(C(C)C)c(OCC(=O)Nc2ccc(C(=O)Nc3cccc4ccccc34)cc2)c1 | 0 | 0 | 0 | 60
Cc1ccc2nc(-c3ccc(N)cc3)sc2c1 | 0 | 0 | 0 | 86
SMILES | GPR151 ag | FBW7 act | MITF primary | TEAD-YAP block
COc1ccc(C(=O)N2CCN(c3cccc(C)c3C)CC2)cc1 | 0 | 0 | 0 | 0
CN(Cc1ccccc1)S(=O)(=O)c1cc(C(=O)Nc2ccc(Oc3ccccc3)cc2)ccc1F | 0 | 0 | 0 | 61
COc1cc(C(=O)NN2C(=O)c3ccccc3C2=O)cc(OC)c1OC | 0 | 0 | 0 | 52
O=C(NCc1cccnc1)c1ccc(C#Cc2ccccc2)o1 | 0 | 0 | 0 | 99.2
Cc1ccc2nc(C)c(C(=O)N3CCC4(CC3)OCCO4)n2c1 | 0 | 0 | 0 | 0
COc1cc(Nc2nc(Nc3ccc(-n4ccnc4)cc3)nc3c2ncn3C(C)C)cc(OC)c1OC | 0 | 0 | 0 | 40.1
O=C1C(=O)N(c2ncccn2)C(c2ccc(Cl)cc2)/C1=C(\O)c1ccccc1 (configuration not stated) | 0 | 0 | 0 | 0
Cc1ccc(C)c(C(Nc2ccccn2)c2ccc3cccnc3c2O)c1 (configuration not stated) | 0 | 0 | 0 | 76
COc1ncc(-c2cnc3ccc(NCCCO)nn23)c(OC)n1 | 0 | 0 | 0 | 0
Cc1cn2c(-c3ccccc3F)nc(=S)nc2s1 | 0 | 0 | 0 | 0
NC(=O)c1ccccc1Nc1cc(NC(=O)Cc2ccc3c(c2)OCO3)ncc1Cl | 0 | 0 | 0 | 70.4
CC(=O)c1cccc(NC(=O)N2CCC(C(=O)c3cccc(C(F)(F)F)c3)CC2)c1 | 0 | 0 | 0 | 0
CCOC(=O)c1ccc(NC(=O)COc2ccc(Br)cc2C(=O)O)cc1 | 0 | 0 | 0 | 0
COc1ccc(CNC(=O)Cc2nn(C)c(=O)c3ccccc23)cc1 | 0 | 0 | 0 | 37.7
Cc1ccn2cc(-c3ccc(O)c(O)c3)nc2c1 | 0 | 0 | 0 | 64

Screening data as filed in PubChem.
